Bioassay records deposited in PubChem BioAssay by several laboratories.
E coli growth-1 = blocks Escherichia coli growth; OD600, 23 h; active compounds read low; OD600 absorbance (concentration not given with the values); hit rate 0.21% among 330,000;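 active = OD600 absorbance below the run mean of sample wells minus 3.6 SD, in any replicate, cut at about 0.56 in these data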
E coli growth-2 = counter-screen for AddAB inhibitors: E. coli growth inhibition; inhibition, % at 11.9 µM; AID 449728; E. coli V3065 growth, OD600 absorbance, 18 h; hit rate 0.27% among 330,000;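 active = inhibition above the campaign's mean inhibition across all tested compounds plus 3 SD, cut at about 9.9% in these data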;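 also: uninfected addAB+ strain grown without phage in ampicillin broth; 0% = DMSO wells and 100% = ciprofloxacin 0.95 µg/ml wells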
AddAB inh = less growth of phage-infected E. coli with AddAB. hit rate 0.29% among 330,000. AID 435030. inhibition, % at 11.9 µM. E. coli expressing H. pylori AddAB, absorbance growth; in the data active = inhibition above about 12%;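 also: 0% = vehicle wells of infected cells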
Tat export inh = inhibitors of E. coli Tat protein transport | hit rate 0.036% among 340,000 | inhibition, % at 10 µM | E. coli MC4100 TorA-mCherry Tat export, fluorescence | AID 488895;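 active = mean replicate inhibition at least 50% and at least half of replicates individually reaching 50%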;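 also: exported cargo escapes ClpAP degradation while cytoplasmic cargo is degraded and loses fluorescence; 0% = median of neutral control wells and 100% = median of NaSCN control wells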
phage Ecoli inh = E. coli growth loss with phage present | hit rate 0.26% among 360,000 | growth absorbance | inhibition, % at 11.9 µM; in the data active = inhibition above about 11%
AddAB conf = growth loss of T4-infected E. coli expressing H. pylori AddAB, confirmed. shares compounds with AddAB inh. E. coli V3065 expressing H. pylori AddAB, T4 phage, OD; T4 phage with gene 2 nonsense mutations. inhibition, % at 11.9 µM. hit rate 64% among 880. AID 488942;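 active = mean inhibition above a set limit taken from the earlier primary screen, cut at about 13% in these data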;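 also: higher means less bacterial growth since AddAB block lets phage replicate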
RecBCD counter = AddAB counter-screen: growth loss of RecBCD+ E. coli infected with mutant T4 phage; shares compounds with AddAB inh; E. coli V66 + mutant T4 phage, OD growth; inhibition, % at 11.9 µM; hit rate 73% among 880; AID 488955;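 active = mean inhibition above the mean of solvent-only control wells plus 3 SD, cut at about 4% in these data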;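 also: optical density read after an 18 h incubation at 37 °C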
bact viab count = counter-screen: bacterial growth inhibition; shares compounds with AddAB inh; bacterial viability, absorbance (AddAB counterscreen); inhibition, % at 11.9 µM; hit rate 35% among 880; in the data active = inhibition above about 25%
Active calls of the source: *; ? = inconclusive; nt = no result shown. Compounds with a hit are over-represented: about 0.5% of the library has one in this group of screens.

SMILES	E coli growth-1	E coli growth-2	AddAB inh	Tat export inh	phage Ecoli inh	AddAB conf	RecBCD counter	bact viab count
O=C(/C=C/c1ccccc1Cl)c1ccc(O)cc1	0.61	-1	1	9	-2	nt	nt	nt
O=[N+]([O-])c1cc(C=Nn2cnnc2)ccc1N1CCCC1	0.66	nt	nt	nt	nt	nt	nt	nt
CC1C(=O)N2CCCc3cc(S(=O)(=O)N(C)c4ccccc4)cc1c32 (stereo unspecified)	0.66	23*	44*	-1	-2	1	-2	0
Cc1c(Cl)c([N+](=O)[O-])nn1Cc1ccc(C(=O)Nc2ccc(Cl)cn2)o1	0.69	0	1	-7	2	nt	nt	nt
Cc1ccc(-c2nn(-c3ccccc3)cc2CO)cc1	0.66	1	0	12	1	nt	nt	nt
O=C(NCc1ccccc1Cl)C1CCN(S(=O)(=O)N2CCCCCC2)CC1	0.71	-1	2	2	2	nt	nt	nt
C=CCSc1nc2sc(C)c(C)c2c(=O)[nH]1	0.71	8	17*	-6	2	-2	1	-2
CN=c1scc(C)n1N=Cc1ccc(O)cc1	0.66	nt	nt	nt	nt	nt	nt	nt
O=C(Nc1ccc2oc(-c3ccncc3)nc2c1)c1ccc([N+](=O)[O-])o1	0.6	15*	18*	0	3	89*	8.8*	24
N#Cc1ccc(NN=Cc2ccccc2)c([N+](=O)[O-])c1	0.75	nt	nt	nt	nt	nt	nt	nt
O=C(NC(c1ccc(Cl)cc1)c1cc(Cl)c2cccnc2c1O)c1cccnc1 (stereo unspecified)	nt	-1	5	-8	4	nt	nt	nt
COC(=O)[C@@]12CCCCN1C(c1ccc(-c3ccccc3)c(OC)c1)C1C(=O)N(C)C(=O)C12 (stereo partly specified)	0.66	nt	nt	nt	nt	nt	nt	nt
CCCN1CCN(C(=O)c2cc3c(s2)-c2ccccc2OC3)CC1	0.72	13*	15*	1	8	23*	7.3*	16
O=C(O)CC1S/C(=N/N=Cc2ccccn2)NC1=O (stereo unspecified)	0.64	nt	nt	nt	nt	nt	nt	nt
O=C(COC(=O)c1ccc([N+](=O)[O-])s1)c1ccc[nH]1	nt	9	12*	-9	3	68*	3	10
C=CCCC(Cc1ccc(F)cc1)C(=O)OCC(Cc1ccccc1)NC(=O)C(CC=C)CC(=O)NC(CO)Cc1ccccc1 (stereo unspecified)	0.75	nt	nt	nt	nt	nt	nt	nt
O=C(/C=C/c1ccccc1Cl)c1ccccc(=O)c1O	0.66	9	15*	-3	3	8	8.3*	5
Nc1ncnc2c1ncn2[C@@H]1O[C@H](CO)[C@@H](O)[C@@H]1O	nt	0	2	-6	4	nt	nt	nt
Nc1nc(Cl)nc2c1ncn2[C@@H]1O[C@H](CO)[C@@H](O)[C@H]1O	nt	0	-2	5	5	nt	nt	nt
Cc1c(Cl)cccc1NC(=S)NCc1ccccc1Cl	0.69	5	18*	20	5	17*	23*	18
CC(C)COc1ccc(S(=O)(=O)n2cc(F)c(=O)[nH]c2=O)cc1	0.67	7	13*	-4	7	4	2	4
Cc1ccc2ccc3cccnc3c2n1	nt	-3	-2	9	-1	nt	nt	nt
O=C(NC(=S)NNC(=O)c1ccccc1O)c1ccccc1	0.58	10*	13*	?	10	10	17*	15
O=C(NN=Cc1ccco1)C1COc2ccccc2O1 (stereo unspecified)	0.7	nt	nt	nt	nt	nt	nt	nt
CCc1ccc(C(C(=O)NCc2ccccc2)N(C(=O)c2csnn2)C2CC2)cc1 (stereo unspecified)	0.65	46*	99*	-2	0	-4	0	-2
COc1cc(C=NNc2ccc([N+](=O)[O-])cc2)ccc1OCC(=O)Nc1ccc(C)c(C)c1	0.79	nt	nt	nt	nt	nt	nt	nt
CC(=NNC(=O)Cn1ccc(C(F)(F)F)n1)c1ccc2c(c1)OCO2	0.63	nt	nt	nt	nt	nt	nt	nt
CC1CCN(C(=O)c2ccc(S(=O)(=O)N3CCCCCC3)cc2)CC1	0.65	2	3	4	2	nt	nt	nt
O=[N+]([O-])c1cc(-c2ncccn2)cs1	0.6	13*	17*	-1	10	100*	8.6*	27*
COc1ccc(NC(=O)CSc2nnc3ccc(-c4ccccn4)nn23)cc1	0.69	-2	1	-7	5	nt	nt	nt
